KinaseGlo FLuc: Counterscreen for Luciferase (Kinase-Glo TM) Inhibition; hit rate 0.28% among 200,000; Potency, µM (doses to about 38.3 µM), without a hit: top-dose activity change, negative = inhibition, most hits filed as inhibitors; Luciferin 4-monooxygenase (Photuris pensylvanica), Q27757; Kinase-Glo luciferase, ATP luminescence, 8 min; active = well fitted inhibition curve with a large enough effect; inconclusive = small, poorly fitted or top-dose-only effect; also: potency is read from the fitted curve at half-maximal effect; nearly all actives have a fitted effect of over 60% in size
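Kinase-Glo luciferase light output from ATP and luciferin was measured with 10 uM ATP, within the enzyme's linear range. Buffer: 50 mM imidazole pH 7.2, 50 mM KCl, 7 mM MgCl2, 0.01% Tween 20, 0.05% BSA; luminescence read after 8 min at ambient temperature.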
PNC assembly inh: High Content Assay for Compounds that inhibit the Assembly of the Perinucleolar Compartment; AID 2417, 2010; hit rate 3.1% among 140,000; activity change (PNC), negative = inhibition, % at 10 µM; PC3M PTB-GFP, PNC prevalence imaging, 16 h; stronger effect = lower value;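 active = readout at or below -70, meaning at least 70% loss of cells showing the perinucleolar compartment, a nuclear body marking cancer cells; inconclusive = readout between -30 and a set limit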;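 also: plate controls were DMSO wells for no effect and camptothecin positive control wells for full effect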
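Read-out is percentage of cells bearing a perinucleolar compartment, from automated 20x imaging of fixed, Hoechst-stained PC3M PTB-GFP cells. Cells were seeded 4 h, then exposed 16 h to compound (23 nl of library stock) in duplicate plates.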
HPGD inh: qHTS Assay for Inhibitors of HPGD (15-Hydroxyprostaglandin Dehydrogenase); 15-hydroxyprostaglandin dehydrogenase [NAD(+)] (Homo sapiens), P15428; Potency, µM, for the others: at the highest dose activity change, negative = inhibition, usual class: inhibitors; purified HPGD, NADH fluorescence kinetic, PGE2 substrate; hit rate 4.3% among 150,000; also: potency is read from the fitted curve at half-maximal effect
Target sequence (P15428 whole entry, looked up): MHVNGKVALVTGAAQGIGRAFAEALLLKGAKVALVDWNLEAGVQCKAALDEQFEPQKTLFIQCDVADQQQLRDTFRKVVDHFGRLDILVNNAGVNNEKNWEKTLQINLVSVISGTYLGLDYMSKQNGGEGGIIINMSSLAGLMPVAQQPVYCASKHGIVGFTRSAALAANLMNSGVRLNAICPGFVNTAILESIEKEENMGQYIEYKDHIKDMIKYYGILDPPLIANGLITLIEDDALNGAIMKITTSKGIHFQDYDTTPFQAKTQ
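20 nM HPGD preincubated 15 min at room temperature with compound in 50 mM Tris-HCl pH 8, 0.01% Tween 20. Started with 1 mM NAD+ and 30 uM prostaglandin E2; NADH fluorescence (360/450 nm) read 5 times over 30-s intervals, last minus first.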
Lamin A splicing: qHTS Assay for Modulators of Lamin A Splicing; HeLa LMNA splicing GFP/RFP minigene ratio, 48 h; Potency, µM (series often up to 46.1 µM), without a hit: at the top dose ratio change, negative = inhibition, actives largely listed as inhibitors; hit rate 0.01% among 200,000; AID 1487, 2009; active = well fitted inhibition curve with a large enough effect in the signal ratio, with a control signal flat, not every such curve was filed as active; inconclusive = small, poorly fitted or top-dose-only effect, or effect the other way, or a change in a side signal; the % refers to the signal ratio; also: potency is read from the fitted curve at half-maximal effect
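S3 HeLa cells stably expressing lamin A-EGFP splicing minigene plus DsRed2, 600 cells/well, 48 h compound exposure at 37C. Laser-scanning cytometry; analysed as GFP (500-530 nm)/RFP (575-640 nm) total intensity ratio; 0.5% DMSO vehicle.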
ALDH1A1 block: qHTS Assay for Inhibitors of Aldehyde Dehydrogenase 1 (ALDH1A1) | Aldehyde dehydrogenase 1A1 (Homo sapiens), P00352 | Purified ALDH1A1, NADH fluorescence, propionaldehyde substrate | Potency, µM (doses to about 75.3 µM), for inactives: at the top dose activity, negative = inhibition, usual class: inhibitors | hit rate 7.3% among 220,000 | AID 1030, 2008;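 also: potency is read from the fitted curve at half-maximal effect; plate controls were no enzyme wells and a reference inhibitor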
Target sequence (P00352 whole entry, looked up): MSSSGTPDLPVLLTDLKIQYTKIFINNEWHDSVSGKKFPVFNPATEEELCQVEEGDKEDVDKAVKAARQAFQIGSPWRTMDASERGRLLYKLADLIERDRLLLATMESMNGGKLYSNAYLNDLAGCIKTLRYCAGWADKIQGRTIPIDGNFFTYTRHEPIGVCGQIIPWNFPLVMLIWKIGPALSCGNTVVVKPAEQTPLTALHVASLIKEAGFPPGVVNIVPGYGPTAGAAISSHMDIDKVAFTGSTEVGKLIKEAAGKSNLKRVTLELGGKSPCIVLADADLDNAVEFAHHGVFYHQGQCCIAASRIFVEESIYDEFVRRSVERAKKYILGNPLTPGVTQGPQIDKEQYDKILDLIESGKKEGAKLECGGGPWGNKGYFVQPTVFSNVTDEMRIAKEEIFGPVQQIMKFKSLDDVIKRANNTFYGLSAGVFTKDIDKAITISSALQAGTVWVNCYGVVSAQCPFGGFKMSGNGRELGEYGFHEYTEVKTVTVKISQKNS
Numbers without * were called inactive; ? = inconclusive; / = no result shown; [ ] = another dose, or the depositor's remark. In the library only some 10% were active in any assay of this set; here they are far more common. Unless noted, calls follow the shape of the dose curve; as a rule, active = well fitted inhibition curve with a large enough effect (not every such curve was filed as active); inconclusive = small, poorly fitted or top-dose-only effect, or another doubt; inactive = no such curve, though single readings can be large or run the other way. Unless noted, % is scaled to controls: 0 for no effect and ±100 for the full control effect.

SMILES	KinaseGlo FLuc	PNC assembly inh	HPGD inh	Lamin A splicing	ALDH1A1 block
O=C(c1ccccc1)N1CCN(c2ccc([N+](=O)[O-])c(N3CCOCC3)c2)CC1	-2.2%	?	-9.2%	-6.0%	0.891µM*
Cc1sc2nc(CN3CCOCC3)nc(N3CCOCC3)c2c1C	-0.7%	33.1	-10.2%	6.0%	14.1µM*
N=c1ccn2c(n1)O[C@H]1[C@@H](OP(=O)(O)O)[C@H](CO)O[C@H]12	-1.8%[7.66 µM]	/	1.2%	/	12.1%[13.5 µM]
Brc1ccc(OCc2ccccc2)c(CNCc2ccncc2)c1	-2.0%	-108.8*	-6.0%	-1.6%[0.0737 µM]	2µM*
COc1ccc(S(=O)(=O)c2cn(C)c3cc(N4CCCCCC4)c(F)cc3c2=O)cc1	/	/	/	19.1%[46 µM]	/
O=C(c1ccc2ccccc2n1)N1CCN(c2ccccc2O)CC1	-0.6%	-95.7*	-23.2%	?	?
O=C(CCNc1ccc(Cc2ccncc2)cc1)c1ccc([N+](=O)[O-])cc1	0.3%	/	/	?	0.112µM*
NS(=O)(=O)c1ccc(NC(=O)c2ccccc2Cl)cc1	1.2%	51.5	-11.3%	7.4%	-4.7%
CNc1ccc(Br)cc(C(=O)/C=C/c2ccc(OC)cc2)c1=O	-7.2%	-109.0*	-25.2%	1.6%	28.2µM*
Cc1oc2c(O)c(O)ccc2c(=O)c1-c1cnn(-c2ccccc2)c1	-4.1%	?	17.8µM*	15.3%	28.2µM*
COc1cccc(-c2csc(NC(C)=O)n2)c1	0.2%	-5.1	?	-10.0%	11.2µM*
Cc1cc(/C=C2\SC(=O)NC2=O)c(C)n1-c1ccc(N2CCOCC2)cc1	/	/	/	/	-5.0%
CCN(CC)c1ccc(/C=N/N=C(N)N)c(O)c1	-1.5%	/	/	-18.2%[46 µM]	?
CCOC(=O)c1nn(-c2cccc(OC)c2)c2nc(CC)c(C#N)c(=O)n12	-10.5%	-109.0*	-17.0%	-1.9%	?
Cc1ccc(-c2nn(C)c(=O)c3ccccc23)cc1CNC(=O)c1ccco1	0.0%	-26.4	3.55µM*	-0.8%	1.6%
O=c1cc(CO)oc(C(Nc2ccccn2)c2ccccc2Cl)c1O (stereo not drawn)	3.3%	/	/	/	5.01µM*
Cc1ccc2nc(C(Cl)(Cl)Cl)nc(N/N=C/c3ccncc3)c2c1	/	/	/	/	-5.1%
Cc1cc(NC(=O)CCl)n(-c2nc3ccccc3s2)n1	2.2%	/	/	-3.1%[46 µM]	3.98µM*
Cc1onc(-c2ccccc2)c1C(=O)NC(=S)NNC(=O)c1ccccc1O	-0.8%	-95.0*	-7.5%	?	0.0%
CCCC(=O)N1CCCC(c2nc(-c3cccc(OC)c3)no2)C1 (stereo not drawn)	-3.4%	/	/	?	5.7%
COc1ccc(C(=O)CSc2n[nH]c(C)n2)cc1[N+](=O)[O-]	-0.2%	/	/	/	10µM*
COc1cc(C(=O)NC(=S)Nc2ccc3c(c2)C(=O)N(C)C3=O)cc(OC)c1OC	0.6%	9.5	-3.9%	-6.8%	1µM*
CCCCCCCCCCCCCCCCCCOC[C@H](COP(=O)([O-])OCC[N+](C)(C)C)OC	-3.7%	/	-13.9%	?	4.2%
CCc1ccc(NC(=O)CSc2nccn2C2CCCC2)cc1	/	/	/	-3.2%[46 µM]	/
COc1cc(NC(=O)O[C@@H]2C(=O)c3cc(Br)ccc3O[C@H]2c2ccc3c(c2)OCO3)cc(OC)c1OC	-1.3%	/	-11.9%	/	-9.8%
SMILES	KinaseGlo FLuc	PNC assembly inh	HPGD inh	Lamin A splicing	ALDH1A1 block
NCC(=O)Nc1ccccc1	0.8%[7.66 µM]	/	-3.6%	/	3.2%[13.5 µM]
CCOC(=O)c1ccc(-n2c(C)ccc2C)cc1	1.0%	45.8	?	9.4%	-5.3%
CC(=O)Nc1sc2c(c1C#N)CCCCC2	-0.8%	10.7	-12.1%	-15.2%	?
CCCC(NC(C)C(=O)N1C(C(=O)O)CC2CCCCC21)C(=O)OCC (stereo not drawn)	-2.8%	/	-12.3%	/	2.6%
CSc1nc2c(c(=O)[nH]c(=O)n2C)n1C/C=C(\C)Cl	-1.4%	19.3	?	-3.3%	25.1µM*
Cc1ccc(-n2c(=O)[nH]c3ncccc3c2=O)cc1	1.1%	/	/	/	?
CCCCc1nc2ccccc2c(NC(=O)CNC(C)(C)C)c1CCC	0.4%	35.7	10.1%	-7.1%	3.3%
C=C[C@@]1(C)CC(=O)[C@@]2(O)[C@@]3(C)[C@@H](O)CCC(C)(C)[C@@H]3[C@H](OC(=O)CCN(C)C)[C@H](OC(C)=O)[C@@]2(C)O1	-1.3%	/	-11.8%	/	?
O=C(Cn1cnc2c(cnn2-c2ccc(F)cc2)c1=O)NCc1ccco1	-3.1%	14.8	-13.7%	?	-5.3%
COc1ccc2c(=O)c3c(=O)n(Cc4ccco4)c(-c4ccccc4)nc3oc2c1	-1.1%	19.8	-19.1%	4.3%	22.4µM*
Cc1csc(NC(=O)c2cc(C)oc2C)n1	?	-11.3	17.8µM*	10.3%	-2.0%
CCN1CCC(=NNC(=O)CC23CC4CC(CC(C4)C2)C3)CC1	-0.6%	-14.1	-12.8%	7.7%	1.78µM*
O=C(Nc1ccccc1)N1CCC2(CC1)CCN(C(=O)c1cnccn1)CC2	-1.9%	/	-5.7%	/	-6.8%
CCc1cccc(NC(=O)CSC2=NS(=O)(=O)c3ccccc32)c1	-2.4%	-4.8	22.4µM*	5.5%	?
CN(C)c1ccc(CNC(=O)CCn2c(=O)c3cccn3c3ccc(F)cc32)cc1	/	/	/	-4.5%[46 µM]	/
COc1cccc(C(=O)CSc2nnnn2C2CCCCC2)c1	-3.6%	?	-24.8%	5.8%	2.82µM*
CC(=O)Nc1ccc(S(=O)(=O)NCC2CCC(C(=O)NC3CCCCCC3)CC2)cc1 (stereo not drawn)	3.3%	5.9	-18.1%	?	11.2%
COC(=O)c1sc(NC(=O)c2ccoc2C)nc1C	7.94µM*	3.5	-22.5%	-7.0%	-4.1%
O=C1C2C3C=CC(C3=C(c3ccccc3)c3ccccc3)C2C(=O)N1CCO (stereo not drawn)	-2.8%	8.4	-4.5%	-0.2%	?
Cc1cnc2c(c1SCC(=O)NCc1ccccc1Cl)c(=O)n(C)c(=O)n2C	/	/	/	1.3%[46 µM]	/
COc1ccc(C/C(C)=N/NC(=S)Nc2ccc(C)c(C)c2)cc1	/	-12.3	/	-8.3%	23.8µM*
Cc1ccc(C(=O)c2cnc3ccccc3c2-c2ccccc2)cc1	-1.5%	68.3	-15.1%	-5.0%	12.6µM*
Cn1ccnc1SCC(=O)Nc1ccc2c(c1)OCO2	-4.8%	/	/	-8.9%[46 µM]	14.1µM*
Cc1c(NC(=O)/C(C#N)=C/c2ccccc2)c(=O)n(-c2ccccc2)n1C	6.1%	/	/	/	-11.7%
Cc1ccc([N+](=O)[O-])cc1-c1[nH]c(-c2ccc(O)c(O)c2)nc1-c1ccccc1	-1.7%	5.4	0.8%	?	22.4µM*
COC(=O)c1ccc2nc(NC(=O)C3CCCCC3)sc2c1	0.1%	/	/	?	25.1µM*
O=C(CSCc1cccc(Br)c1)N=Nc1c(O)[nH]c2ccccc12	-2.3%	-5.6	-15.0%	9.6%	7.94µM*
CCCc1c(C(=O)NNc2ccccc2OC)cnn1-c1ccccc1	/	/	/	/	7.94µM*
CCOc1ccccc1CNC(=O)CN1C(=O)C2CCCCN2c2ccc(C(=O)N(C)C)cc21 (stereo not drawn)	/	/	/	10.8%[46 µM]	/

Screens as filed in PubChem BioAssay.
